Assay outcomes (PubChem BioAssay)
TDP1 cell noCPT: qHTS for Inhibitors of human tyrosyl-DNA phosphodiesterase 1 (TDP1): qHTS in cells in absence of CPT | Potency, µM (highest dose often 46.2 µM), usual class: inhibitors | AID 686978, 2013 | 420,000 tested, 15% active | DT40 Tdp1-/- hTDP1 cells, no CPT, ATP luminescence, 48 h; further: nearly all actives have a fitted effect of over 55% in size
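Camptothecin absent (DMSO only). Human TDP1-complemented DT40 knockout cells, 400 cells/well, 37 °C for minimum 48 hr; ATP measured via CellTiter-Glo, 30 min dark incubation, luminescence.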
IL-1B inflam inh: blocks inflammasome-driven IL-1 beta release | THP-1 LPS/ATP IL-1B secretion, AlphaLISA, 16 h; hits give low values | activity change, % at 57.5 µM | 360,000 tested, 4.7% active | AID 743279; in the data active means activity change below about -50%; inconclusive means mostly about -30% to -49%
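THP-1 cells pretreated 1 hr with compounds (up to 57.5 uM final), then stimulated with LPS (250 ng/mL final) plus ATP (1.25 mM final); secreted IL-1B measured by AlphaLISA after 16 hr, decreased signal indicating inhibition.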
D3 antag: antagonists of human D3 dopamine receptor; P35462; D3R cells, DiscoveRx beta-arrestin luminescence, antagonist mode; hits give low values; max response, negative = inhibition, %; 360,000 tested, 2.5% active; AID 652054; in the data active means max response below about -50%; inconclusive means no clear call, values can overlap the other calls
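Cells expressing the human receptor were seeded at 1500 cells/well, incubated overnight at 37 degrees C in 5% CO2, then exposed to library compounds with dopamine controls for 90 minutes at 37 degrees C before luminescent detection.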
ClpP mod: qHTS Assay for Activators of ClpP; 340,000 tested, 1.9% active; ATP-dependent Clp protease proteolytic subunit (Bacillus subtilis (strain 168)), P80244; purified B. subtilis ClpP, FRET peptide cleavage, 20 min; Potency, µM (doses to about 57.5 µM); active means well fitted falling curve with a large enough effect; inconclusive means small, poorly fitted or top-dose-only effect; inactive means no such curve, though single readings can be large or run the other way; further: the source files actives as falling curves though it sought activators and does not explain the sign; nearly all actives have a fitted effect of over 65% in size
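Buffer: 100 mM Tris/HCl pH8, 100 mM KCl, 0.05% low protease BSA, 2.5% glycerol, 0.01% Tween-20. ClpP 10 microg/mL final; 20 min RT; delta FRET normalized to ADEP and DMSO controls.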
TDP1 cell CPT: DT40-hTDP1 cell growth loss with CPT; chicken DT40 Tdp1-/-;hTDP1 cells + 20 nM CPT, ATP luminescence, 48 h; Potency, µM (top dose mostly 46.2 µM), usual class: inhibitors; AID 686979; 420,000 tested, 12% active; further: nearly all actives have a fitted effect of over 55% in size
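Chicken DT40 Tdp1-/- cells complemented with human TDP1, 400 cells/well, exposed to compounds plus 20 nM camptothecin for at least 48 h at 37 C; viability read as ATP content by CellTiter-Glo luminescence.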
DRD3 agonist: D3 dopamine receptor (human) agonism | max activation, % | P35462 | AID 652048 | 410,000 tested, 0.58% active | D3R DiscoveRx beta-arrestin cells, luminescence, 90 min; in the data active means max activation above about 30%
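Agonist-mode cell screen: cells plated at 1500/well and incubated overnight at 37 °C, then exposed to library compounds for 90 min at 37 °C. Detection reagent was added for 30–60 min at room temperature, and luminescence was read.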
Numbers stand for hits; . = inactive; ? = inconclusive; / = no result given; ! = not active in a repeat. Rows were chosen to be rich in hits. Some 21% of all compounds tested hit in one or more screens of this group. Unless noted, the call rests on the fitted dose curve; in most records, active means well fitted inhibition curve with a large enough effect; inconclusive means small, poorly fitted or top-dose-only effect; inactive means flat fitted curve, though single readings scatter.

SMILES	TDP1 cell noCPT	IL-1B inflam inh	D3 antag	ClpP mod	TDP1 cell CPT	DRD3 agonist
CCN1/C(=C\C=C\C2=[N+](CC)c3ccccc3C2(C)C)C(C)(C)c2ccccc21	0.15µM	-98	-96	.	0.092µM	.
CCCCC1(CN2CCCC2=O)C(=O)NC(=O)NC1=O	.	.	.	.	.	.
CCN(CC)Cc1cc(Nc2ccnc3cc(Cl)ccc23)ccc1O	23µM!	-77!	.	.	16µM!	.
CCC(C)C1N=C(c2ccccc2)c2cc(Cl)ccc2N(CC(=O)NCc2ccco2)C1=O (stereo unspecified)	.	.	.	.	.	.
ClC=C(Cl)Cl	.	/	/	/	.	.
Cc1ccc(S(=O)(=O)Nc2cc(C(=O)N3CCC4(CC3)OCCO4)ccc2N2CCCCC2)cc1	?	.	-54	.	?	.
O=c1c2ccccc2nc(-c2ccccc2)n1-c1nccs1	?	.	.	.	.	.
Cc1ccc2c(c1)CC1(CN2C)C(=O)NC(=O)N(c2cc(C)ccc2C)C1=O (stereo unspecified)	.	.	.	.	.	.
Cc1ccc(NC(=O)CN2C(=O)CN=C(c3ccccc3)c3ccccc32)c(C)c1	?	/	/	.	?	.
Cc1nc2ccccc2c(=O)n1-c1ccc(-c2ccccc2)cc1	?	.	.	.	?	.
CC1=C2C3OC(=O)C(C)C3CC[C@@]2(C)C=CC1=O (stereo partly specified)	.	.	.	.	.	.
Cc1nn(C)cc1/C=C1/CC2C3CC=C4CC(O)CCC4(C)C3CCC2(C)C1=O (stereo unspecified)	?	.	.	.	.	.
CCOc1ccc(N(C(C)C(=O)Nc2cc(Cl)ccc2OC)S(C)(=O)=O)cc1 (stereo unspecified)	0.517µM	/	/	.	0.581µM	.
CN(Cc1c[nH]c2ccccc12)C1CCCCC1	1.16µM	.	.	/	0.411µM	.
CC(C)NC(=O)N1CCC2(CCNCC2)CC1	.	/	/	/	.	/
COc1cc(OC)c(OC)cc1CN1CCN(C(=O)COc2ccc3ccccc3c2)CC1	26µM	?	.	.	?	.
Cc1ccc2c(c1)C1CN(C)CCC1N2 (stereo unspecified)	?	/	/	/	.	.
Cc1ccccc1C1CC(=O)Nc2ccc3ccccc3c21 (stereo unspecified)	12µM	/	/	.	12µM	.
COc1ccc(OC)c(-n2c(O)c(C=NCCN3CCNCC3)c(=O)[nH]c2=S)c1	.	.	.	.	.	.
Cn1c(=O)oc2cc(S(=O)(=O)N3CCCc4ccccc43)ccc21	5.8µM	.	.	.	4.1µM	.
O=C1NC(=O)[C@]2(Cc3ccccc3N3CCN(c4ccccc4)CC32)C(=O)N1Cc1ccccc1 (stereo partly specified)	23µM	.	?	.	21µM	.
CCCC[N+]12CCC(CC1)C(=C(c1ccccc1)c1ccccc1)C2	4.1µM	.	.	.	4.6µM	.
COC(=O)CCC(=O)Nc1sc(Cc2ccccc2)c(C)c1C(N)=O	23µM	.	.	/	12µM	.
C(=NN1CCCCCC1)c1c[nH]c2ccccc12	.	.	.	/	.	.
CC1([N+](=O)[O-])COP(=O)(Nc2cccc(Cl)c2)OC1 (stereo unspecified)	.	.	.	.	.	.
SMILES	TDP1 cell noCPT	IL-1B inflam inh	D3 antag	ClpP mod	TDP1 cell CPT	DRD3 agonist
OCC[N+]12CCC(CC1)C(C(O)(c1ccccc1)c1ccccc1)C2 (stereo unspecified)	.	.	.	.	.	.
Cc1cccc(-n2c(O)c(C=Nc3ccc(Br)cn3)c(=O)[nH]c2=O)c1	16µM	.	.	/	10µM	.
C#CCCC[C@@H]1OC(=O)CNC(=O)C([C@@H](C)CC)NC(=O)[C@@H]2CCCN2C(=O)C([C@@H](C)CC)OC(=O)[C@H](Cc2ccccc2)N(C)C(=O)[C@H](C(C)C)NC(=O)C1(C)C (stereo partly specified)	21µM	.	.	.	13µM	.
CC12CCC3C(CC=C4CC(O)CCC43C)C1C/C(=C\c1ccccc1F)C2=O (stereo unspecified)	23µM	.	.	.	?	.
C=CCn1c(O)c(C(C)=Nc2ccc(N(CC)CC)cc2)c(=O)[nH]c1=O	9.2µM	.	.	.	21µM	.
CC(=O)O[C@H]1C[C@H](O[C@H]2[C@@H](O)C[C@H](O[C@H]3[C@@H](O)C[C@H](O[C@H]4CC[C@@]5(C)[C@H](CC[C@@H]6[C@@H]5C[C@@H](O)[C@]5(C)[C@@H](C7=CC(=O)OC7)CC[C@]65O)C4)O[C@@H]3C)O[C@@H]2C)O[C@H](C)[C@H]1O[C@@H]1O[C@H](CO)[C@@H](O)[C@H](O)[C@H]1O	0.34µM	/	/	/	0.38µM	.
Cc1cccc(-n2c(O)c(C)c(=O)[nH]c2=S)c1	.	.	.	.	.	.
CC(=O)Nc1cc(C(=O)N2CCC3(CC2)OCCO3)ccc1S(=O)(=O)c1ccc(C)cc1	.	.	.	.	.	.
COC(=O)C1=C(c2ccc(Cl)c(C(F)(F)F)c2)C[C@@H]2CC[C@H]1N2C(=O)NCCOc1ccccc1Cl	?	-81.5	?	.	?	.
C[C@H]1O[C@H](O[C@H]2[C@H](O)[C@@H](O)[C@@H](O)[C@H](O)[C@@H]2O)[C@@H](N)C[C@@H]1NC(=N)C(=O)O	.	/	/	/	.	/
CC(C)c1ccc(C(O)P(=O)(OCc2ccccc2)c2ccc(N(C)C)cc2)cc1 (stereo unspecified)	25.9µM	?	.	.	?	.
O=c1c2ccccc2nc(-c2ccccc2Cl)n1-c1cccc(O)c1	?	.	.	.	20.6µM	.
CN(C)c1ccc(C(O)P(=O)(OCc2ccccc2)c2ccc(N(C)C)cc2)cc1 (stereo unspecified)	?	.	.	/	?	.
C#CC[N+]1(C)C2CCC1CC(O)C2 (stereo unspecified)	.	.	.	.	?	.
Cc1c(N=Nc2c(O)[nH]c(=S)[nH]c2=O)c(=O)n(-c2ccccc2)n1C	.	.	-65.6	.	.	.
CSc1cccc(CNC(=O)C2CCC(=O)N(Cc3cccc(C(F)(F)F)c3)C2)c1 (stereo unspecified)	.	.	.	.	?	.
O=S(=O)(c1ccc(Cl)cc1)N1CCCCC1c1cccnc1 (stereo unspecified)	?	.	.	/	?	.
C[C@]12CC[C@@H](O)C[C@H]1CC[C@@H]1[C@@H]2CC[C@]2(C)C(=O)CC[C@@H]12	?	.	.	?	?	.
CNC1(c2ccccc2Cl)CCCCC1=O (stereo unspecified)	.	.	.	.	.	.
C=C1C2[C@H](OC(C)=O)[C@@H]3CC(=O)[C@]4(C)OC[C@@]3(C)[C@@]4(O)[C@@H](OC(C)=O)[C@H](OC(C)=O)[C@@]2(COC(=O)c2ccccc2)[C@@H](OC(C)=O)C[C@@H]1O (stereo partly specified)	?	.	.	.	?	.
CN[C@@H]1C[C@H](c2ccc(Cl)c(Cl)c2)c2ccccc21	9.4µM	/	/	/	8.4µM	/
COc1ccc2c(c1)CC1(CN2C)C(=O)NC(=O)N(CCc2ccccc2)C1=O (stereo unspecified)	5.8µM	.	.	.	?	.
Cn1c(C(=O)N2CCN(c3nc4ccccc4s3)CC2)cc2sccc21	?	.	.	.	23.1µM	.
CN1C(=O)C(=Cc2ccccc2OCCOc2ccc([N+](=O)[O-])cc2)C(=O)N(C)C1=O	23.1µM	.	.	/	?	.
